{"source": "the supplement of paper PMC10681739", "note": "Whole data set: some 2,700 sequences, median “arbitrary fluorescence units” near 4,100, cut for the highest 2% near 54,000. This is one part of a sample in which the highest values are shown more often than they occur."}
{"target": "T1, ETS1 (UniProt P14921)", "T1 sequence": "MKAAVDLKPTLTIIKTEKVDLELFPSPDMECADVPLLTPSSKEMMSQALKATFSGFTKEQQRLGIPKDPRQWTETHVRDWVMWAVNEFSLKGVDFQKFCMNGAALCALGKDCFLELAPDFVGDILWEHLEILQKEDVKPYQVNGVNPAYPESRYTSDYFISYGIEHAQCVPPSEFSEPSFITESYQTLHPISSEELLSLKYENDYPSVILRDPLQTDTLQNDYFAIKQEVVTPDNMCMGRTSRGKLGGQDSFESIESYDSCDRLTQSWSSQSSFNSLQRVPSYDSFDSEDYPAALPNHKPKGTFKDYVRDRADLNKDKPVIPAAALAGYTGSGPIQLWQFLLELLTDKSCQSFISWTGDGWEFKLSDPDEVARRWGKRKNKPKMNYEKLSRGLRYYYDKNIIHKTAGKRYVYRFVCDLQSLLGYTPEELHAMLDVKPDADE", "test": "ETS1 binding intensity (PBM fluorescence) (arbitrary fluorescence units); higher = stronger binding", "conditions": "ETS1 concentration 10 nM", "procedure": "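gcPBM on wild-type 36-bp genomic probes with two neighbouring ETS1 sites (4-24 bp apart). Recombinant human ETS1 (10 nM) was detected with anti-ETS1 antibody fluorescence. Values are medians over 3 replicate spots. The probes sit in constant array flanks that are not printed.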"}
{"sequence": "TGGGGTCTTCCGGTTGGACCCCTGCTTCCGCTGATT", "ETS1 binding intensity": 24400}
{"sequence": "TGAGCTATTTGACTTCCGGTTTCCTGCCCCATTTAA", "ETS1 binding intensity": 63200}
{"sequence": "GGCTTCAGGATGCATTGACAATTAAAGGAAGTCAGA", "ETS1 binding intensity": 275}
{"sequence": "GCCGAGGACACTTCCGCGGGCGGAACCTGCCGGCAC", "ETS1 binding intensity": 5200}
{"sequence": "CCCACTTCCTGCCTCACCCTGAAGATCTTCCGGGCA", "ETS1 binding intensity": 56900}
{"sequence": "GACCGCAGGAAGGGACGCGGCCGCACTTCCGGCGAC", "ETS1 binding intensity": 8620}
{"sequence": "GTCACTTCCGGCAGCCGGAGGCAGCAGAGGAAGCCG", "ETS1 binding intensity": 71500}
{"sequence": "AGCACTTCCTCAATTTCTGGCTCTACAGGATATTTC", "ETS1 binding intensity": 16100}
{"sequence": "AGGAGGAATGGCAGGAAGAGGAAGTGAAACCGACAA", "ETS1 binding intensity": 1690}
{"sequence": "AGTCTAGTTGCCAGGAAACAGGATGTGGGAGGGACA", "ETS1 binding intensity": 3800}
{"sequence": "CTATGGTAGGAAACCCAGAAAACAGGAAGTGGCCTC", "ETS1 binding intensity": 3030}
{"sequence": "CTGGGCCCTTCCTGCCAGGTTGCACTTCCTGATAGC", "ETS1 binding intensity": 8540}
{"sequence": "GAGCGGAAGTGGAAAAGACTAACTTCCGGCCTCGGG", "ETS1 binding intensity": 30600}
{"sequence": "GCGCCACTTCCGGCAGCGAAGTCACTTCCGCGGAGG", "ETS1 binding intensity": 57600}
{"sequence": "TAGTCCTGAAACTTCCTCTGCTTCCTCCTCCTGCCC", "ETS1 binding intensity": 2700}
{"sequence": "CTCTGTGACTTCCTGGAGACTCACTTCCTAGATGAG", "ETS1 binding intensity": 11300}
{"sequence": "ACCCGGAAGCGCTTCACCCAGCCTGAGCGGAAGAAC", "ETS1 binding intensity": 5640}
{"sequence": "GTAACAGGAAGAAAATAATTTACCACATCCTTTATT", "ETS1 binding intensity": 975}
{"sequence": "GGGCGGGACTTCCGGCAAGGCGCGGAAGCGGCGGTA", "ETS1 binding intensity": 46400}
{"sequence": "ACTTGACATTTCCTGCCTCCTGTTTCCTCATCACTC", "ETS1 binding intensity": 22500}
{"sequence": "ACAGCTTCCGGTTTTGCAAGACAATGCTTCCTTCTC", "ETS1 binding intensity": 87800}
{"sequence": "GGTCCGGAAACGGGACAGAAGGCCCACCTTCCTCCC", "ETS1 binding intensity": 8480}
{"sequence": "CTTAGTTTCCTCTGGCGATGCTAAAGAGGAAGTTAC", "ETS1 binding intensity": 2440}
{"sequence": "CTCGCAGGCTTCCCGGCTGCAACTTCCGGCGCATGC", "ETS1 binding intensity": 14600}
{"sequence": "CCCGGTAGCCGCCGGAAAACTTCCGCCGAGACCGGA", "ETS1 binding intensity": 4420}
{"sequence": "GGGTGCGGAAACGCGGCAGCCGCGGCCGGATGCTGC", "ETS1 binding intensity": 2710}
{"sequence": "TGAGCGCCGTGCCTTCCGGGTTCCGCCCTCCTGGGT", "ETS1 binding intensity": 1430}
{"sequence": "TAGTTGTCCCTTCCTTAAGCACTTCCTGTTTGATCT", "ETS1 binding intensity": 11900}
{"sequence": "CGTCCACTGGAGGCTTCCTTCCGGCGCCCGCGTGCC", "ETS1 binding intensity": 3590}
{"sequence": "ATCTCACCTTCCTGGTGTCTGGGCTTCCGCAGCTTC", "ETS1 binding intensity": 662}
{"sequence": "CGTCCTGACTTCCGGGGCGGGACGGAAGAGCGGGCG", "ETS1 binding intensity": 25800}
{"sequence": "ACGACGCAGCCACTTCCGATTCCGGTCGGAGCACCG", "ETS1 binding intensity": 8910}
{"sequence": "GCAGGAGACGGAAGATGCATGGGTTTCCTGGCGCGC", "ETS1 binding intensity": 424}
{"sequence": "CGGGACCGGAAGTGACGCAGAGAAGTTTCCGGGACT", "ETS1 binding intensity": 56800}
{"sequence": "GCGGCTTGGGCCTTCCGGCTTTCCGTCCGCCGCGGC", "ETS1 binding intensity": 7060}
{"sequence": "TGGGGTTTCCTGGGGTGTTCTGTCTACATCCTGAGA", "ETS1 binding intensity": 5150}
{"sequence": "CCCAGCTAAAGGAAGTCTGGCACTTCCTCTCCTCAA", "ETS1 binding intensity": 2990}
{"sequence": "GCTCCACCTTCCGGCCCATGGACACGGATGCCGAGG", "ETS1 binding intensity": 16100}
{"sequence": "GAGACGGGACTTCCGGCTCCCGGGGAAGTCCCGCCC", "ETS1 binding intensity": 53500}
{"sequence": "CAATTGAGGAAACAGGACCAAAGACAGGAAATGGCT", "ETS1 binding intensity": 2860}
{"sequence": "CCGGCACTTCCGGCAGGCCAGGGCACTTCCGGGACC", "ETS1 binding intensity": 58000}
{"sequence": "GCCGGAGACTAGCTTCCGCTTCCGGTGTGAGCGGCC", "ETS1 binding intensity": 26200}
{"sequence": "GAGCACGACTTCCGGCCTGAAAAGGAAGTCTCCTCC", "ETS1 binding intensity": 89000}
{"sequence": "GACAGTTTCCTCTTTCACACTAGAATATCCTGTTGT", "ETS1 binding intensity": 10900}
{"sequence": "TGCGCCCCGTGCTTCCTGCCATCCTGTGCTCTCTGC", "ETS1 binding intensity": 9740}
{"sequence": "AGTCACACAGGAAATGGAGCCAGGGGATGTGCTCAA", "ETS1 binding intensity": 14800}
{"sequence": "CAGCACGACTTCCTGGAGCGGGCCGGAAGTGACAAC", "ETS1 binding intensity": 21000}
{"sequence": "CGCTGAACTTCCCGAGCTCGGGGTGGGATGTGGCCG", "ETS1 binding intensity": 734}
{"sequence": "GGTGTTCCGGACCCGCGCGGTGCGGGGAGGAAGGCC", "ETS1 binding intensity": 1700}
{"sequence": "ATCACCAGCCTTCCTGTGGGACCGGAAAGGCAGTAG", "ETS1 binding intensity": 2720}
{"sequence": "CCCTCCCCTTCCTGCCTGCCCTTCTTCCGGGGCACC", "ETS1 binding intensity": 8020}
{"sequence": "GCTGCAACTTCCGGTGCGCTAGCCGGAAACGCGGGT", "ETS1 binding intensity": 78200}
{"sequence": "CCCGGAGTTCCGCGCGGCGCCAGCCCTTCCGCCACG", "ETS1 binding intensity": 375}
{"sequence": "GAGGCGGGACTTCCTACAGCACTTCCGGCCAGAGCC", "ETS1 binding intensity": 26500}
{"sequence": "CGTCACTTCCGGCGCCGCGTGAGGCCTTCCGGTGCC", "ETS1 binding intensity": 73900}
{"sequence": "CAGACTTCCGGGGTCGAGAACTACAACTTCCGACTT", "ETS1 binding intensity": 61700}
{"sequence": "TTCCTCTCCTTTCCGCGAGACCTTCCGCGGTTATCC", "ETS1 binding intensity": 178}
{"sequence": "CTGACCTGCTTCCTCATGGTTGTTTCCTGCCTATTG", "ETS1 binding intensity": 3740}
{"sequence": "ACCAGGGCTGCTTCCTCACATTTCCGGTCCTGAAAA", "ETS1 binding intensity": 27700}
{"sequence": "GTTACTTCCTCTCCCCAGGTCTCTCGGTTTCCTCAT", "ETS1 binding intensity": 23600}
{"sequence": "ACAACCTTTAAACTTCCGGTTTCCTCTGTGCGAGGT", "ETS1 binding intensity": 56700}
{"sequence": "AGCAACTTCCGGTGCGCTTAGCGTTACTTCCGGCGC", "ETS1 binding intensity": 116000}
{"sequence": "TGCGCATTTCCGCTCCTTGCCGGTTTTCCGGACCTC", "ETS1 binding intensity": 36000}
